Experimental data published in PubChem BioAssay (NCATS).
Results filed as inconclusive are left out. Activity calls are given as the source filed them. Unless noted, calls come from the whole dose curve; as a rule, active = well fitted curve in either direction with a large enough effect (not every such curve was filed as active); inconclusive = small, poorly fitted or top-dose-only effect, or another doubt; inactive = flat fitted curve, though single readings scatter.

Key:
[1] = target: Lysosomal acid glucosylceramidase (Homo sapiens) (UniProt P04062); test: Glucocerebrosidase-p2 (AID 348; in the data active = potency below about 10 µM; note: potency is the fitted concentration of half-maximal effect); conditions: purified GBA, blue fluorogenic substrate, 40 min
Summary of the method: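 Normal human glucocerebrosidase (0.2 nM) with blue fluorogenic substrate (80 uM final) in citrate/phosphate pH 5.9 with 10mM sodium taurocholate, 0.01% tween-20; 40 min RT, NaOH/glycine stop; fluorescence Ex 365/Em 440; AC50 from a titration from 0.6 nM upwards.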

[2] = AP1 Signaling Pathway (AID 357); conditions: ME-180 AP-1-bla reporter, EGF-induced, beta-lactamase ratio, 5 h; at 7.69 µM (top of the series) unless noted;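 note: ME-180 reporter cells stimulated with EGF at its EC50 level; % is set by controls: 0 for no effect and ±100 for the full control effect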
Summary of the method: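 Cells are seeded overnight, exposed to compound titrations and an EC50 level of EGF for 5 hours at 37 °C, then loaded with CCF4 dye for 2.5 hours. Beta-lactamase activity under the AP-1 element is read as a blue/green ratio.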

[3] = target: Cytochrome P450 1A2 (Homo sapiens) (UniProt P05177); test: p450-cyp1a2 (AID 410; calls by dose curve; note: potency is the fitted concentration of half-maximal effect;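 for activity change, negative = inhibition: -100% = full effect of reference inhibitor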); conditions: recombinant CYP1A2, luciferin-ME demethylation, luminescence; series mostly up to 11.4 µM
Summary of the method: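 O-Demethylation of luciferin 6' methyl ether by human CYP1A2 is monitored as luciferase luminescence. Substrate sits at Km (100uM); enzyme is 20nM. Values are scaled to 57 uM furafylline as maximal inhibition.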

[4] = NFAT Signaling Pathway (AID 444); conditions: Jurkat NFAT-bla M1, carbachol, beta-lactamase ratio, 5 h; at 7.69 µM (top of the series) unless noted;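 note: carbachol stimulus at about its EC50 of 1 µM final; % is set by controls: 0 for no effect and ±100 for the full control effect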
Summary of the method: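 Jurkat cells carrying an NFAT-driven β-lactamase reporter and co-transfected muscarinic M1 receptor were treated with compound plus carbachol (1 uM final, an EC50 level) for 5 h at 37 °C. CCF4 loading followed for 1 h at RT; 460/530 nm ratio gave %activity.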

[5] = Stat Signaling Pathway (AID 446); conditions: ME-180 (cervical carcinoma) SIE beta-lactamase reporter, IL-6 stimulated, 5 h; at 7.69 µM (top of the series) unless noted;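 note: ME-180 cervical cancer cells given 40 pM IL-6 alongside compound; SIE-controlled beta-lactamase reporter measured as 460/530 nm FRET emission ratio; % is set by controls: 0 for no effect and ±100 for the full control effect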
Summary of the method: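 Compound effects on IL-6-induced STAT reporter activity were measured in ME-180 cells. After overnight culture, cells were co-treated with 40 pM IL-6 for 5 hrs before beta-lactamase substrate loading at room temperature.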

[6] = target: Glucocorticoid receptor (Homo sapiens) (UniProt P04150); test: GR-GFP Redistribution (AID 450;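 active = compounds whose dose series gives a full or clear partial fitted curve of increased nuclear translocation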; note: potency is the fitted concentration of half-maximal effect); conditions: U2OS GR-GFP nuclear translocation, laser cytometry, 2 h
[7] = target: Glucocorticoid receptor (Homo sapiens) (UniProt P04150); test: GR-EFC Redistribution (AID 451; calls by dose curve; note: potency is the fitted concentration of half-maximal effect); conditions: CHO-K1 GR-EFC translocation, beta-gal luminescence, 2 h
Summary of the method: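 CHO-K1 cells stably expressing nuclear-localized β-gal enzyme acceptor and GR fused C-terminally to the enzyme donor fragment; ligand-driven nuclear translocation restores β-gal by complementation. Compounds titrated up to 46 uM final, 2 h at 37 °C; luminescence read.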

[8] = target: Mitogen-activated protein kinase 10 (Mus musculus) (UniProt Q61831); test: JNK3 AlphaScreen Assay (AID 530); conditions: JNK3 lysate, c-Jun phosphorylation; series mostly up to 11.4 µM;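 note: kinase came from lysate of stimulated human HepG2 cells; signal reports phosphorylation of biotinylated GST-cJun 1-79 at Ser73 with 10 µM ATP; % is set by controls: 0 for no effect and ±100 for the full control effect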
Summary of the method: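 Phosphorylation of biotinylated GST-cJun(1-79) at Ser73 is measured by AlphaScreen proximity luminescence. Enzyme is JNK3 in HepG2 lysates activated with interleukin-1beta and tumor necrosis factor alpha; ATP is 10 uM final.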

[9] = target: 3',5'-cyclic-AMP phosphodiesterase 4B (Homo sapiens) (UniProt Q07343); test: qHTS Assay for Inhibitors of PDE-IV (AID 607; active = well fitted activation curve with a large enough effect in the main read-out, with a control signal flat, not every such curve was filed as active; note: % of control where 0% means no effect); conditions: HEK293 ACTOne CNG channel cells, membrane potential fluorescence; series mostly up to 22.9 µM
Summary of the method: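 ACTOne HEK293 cells carry a modified cAMP-gated CNG channel and express endogenous PDE4; plated 1000 cells/well, compounds up to 22.9 uM final. Membrane-potential dye fluorescence (ex 535/em 590) was read; parental cells received 10 uM forskolin + 100 uM RO 20-1724.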

Sequence of Lysosomal acid glucosylceramidase (Homo sapiens) (P04062 whole entry, looked up): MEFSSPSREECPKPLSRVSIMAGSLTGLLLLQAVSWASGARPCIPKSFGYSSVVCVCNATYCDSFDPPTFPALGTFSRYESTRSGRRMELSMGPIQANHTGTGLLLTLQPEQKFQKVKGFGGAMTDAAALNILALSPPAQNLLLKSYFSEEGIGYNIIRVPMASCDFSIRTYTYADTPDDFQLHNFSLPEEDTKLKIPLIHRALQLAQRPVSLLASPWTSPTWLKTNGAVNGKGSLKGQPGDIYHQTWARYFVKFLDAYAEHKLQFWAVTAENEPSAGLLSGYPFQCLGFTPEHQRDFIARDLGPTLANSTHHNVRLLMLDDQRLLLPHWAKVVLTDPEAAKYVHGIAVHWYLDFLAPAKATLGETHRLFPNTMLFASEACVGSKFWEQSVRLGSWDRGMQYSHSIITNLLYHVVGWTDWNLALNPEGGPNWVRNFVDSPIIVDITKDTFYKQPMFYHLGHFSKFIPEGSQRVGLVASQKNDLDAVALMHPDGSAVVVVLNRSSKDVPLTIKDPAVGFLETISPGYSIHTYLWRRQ
Sequence of Glucocorticoid receptor (Homo sapiens) (P04150 whole entry, looked up, the tested form may be a part): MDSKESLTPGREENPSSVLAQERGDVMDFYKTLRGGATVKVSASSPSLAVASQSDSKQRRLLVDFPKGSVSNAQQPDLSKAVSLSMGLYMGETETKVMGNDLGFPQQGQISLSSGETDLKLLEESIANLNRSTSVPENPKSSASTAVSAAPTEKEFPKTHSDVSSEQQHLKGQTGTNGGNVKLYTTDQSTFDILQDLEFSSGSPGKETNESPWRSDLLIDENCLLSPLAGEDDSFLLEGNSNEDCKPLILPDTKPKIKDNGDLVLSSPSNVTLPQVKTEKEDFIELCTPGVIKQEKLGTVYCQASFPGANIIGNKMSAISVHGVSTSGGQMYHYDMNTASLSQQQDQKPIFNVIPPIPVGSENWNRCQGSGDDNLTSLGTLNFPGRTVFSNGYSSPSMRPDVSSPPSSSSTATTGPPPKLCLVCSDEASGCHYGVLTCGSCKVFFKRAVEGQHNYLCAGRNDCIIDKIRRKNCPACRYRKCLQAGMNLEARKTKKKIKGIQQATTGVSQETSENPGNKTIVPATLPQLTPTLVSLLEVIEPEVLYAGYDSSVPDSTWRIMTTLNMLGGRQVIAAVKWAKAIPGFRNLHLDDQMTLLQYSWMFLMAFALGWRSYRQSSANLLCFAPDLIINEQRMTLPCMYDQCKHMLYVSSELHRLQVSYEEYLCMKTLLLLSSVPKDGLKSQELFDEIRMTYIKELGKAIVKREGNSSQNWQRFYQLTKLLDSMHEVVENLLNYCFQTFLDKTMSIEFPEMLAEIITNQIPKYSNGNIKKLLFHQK
Sequence of 3',5'-cyclic-AMP phosphodiesterase 4B (Homo sapiens) (Q07343 whole entry, looked up): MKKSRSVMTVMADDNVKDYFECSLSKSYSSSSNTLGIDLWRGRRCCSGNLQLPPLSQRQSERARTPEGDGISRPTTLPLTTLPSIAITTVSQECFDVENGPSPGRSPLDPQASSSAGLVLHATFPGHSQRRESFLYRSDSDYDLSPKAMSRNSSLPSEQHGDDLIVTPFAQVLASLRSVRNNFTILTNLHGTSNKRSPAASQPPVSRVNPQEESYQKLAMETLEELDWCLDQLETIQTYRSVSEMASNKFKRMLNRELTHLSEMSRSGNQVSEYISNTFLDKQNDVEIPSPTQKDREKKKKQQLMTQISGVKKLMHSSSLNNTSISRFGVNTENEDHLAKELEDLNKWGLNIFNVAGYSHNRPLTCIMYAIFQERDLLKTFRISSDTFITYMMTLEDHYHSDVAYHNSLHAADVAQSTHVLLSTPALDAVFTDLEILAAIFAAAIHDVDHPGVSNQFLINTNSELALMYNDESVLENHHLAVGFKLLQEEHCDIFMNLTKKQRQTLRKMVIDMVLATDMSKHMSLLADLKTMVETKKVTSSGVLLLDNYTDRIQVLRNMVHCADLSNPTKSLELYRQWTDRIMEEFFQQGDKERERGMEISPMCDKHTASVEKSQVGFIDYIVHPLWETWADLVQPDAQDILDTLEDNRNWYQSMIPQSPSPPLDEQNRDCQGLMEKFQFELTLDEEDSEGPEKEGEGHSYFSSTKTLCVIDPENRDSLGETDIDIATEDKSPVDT
Sequence of Cytochrome P450 1A2 (Homo sapiens) (P05177 whole entry, looked up): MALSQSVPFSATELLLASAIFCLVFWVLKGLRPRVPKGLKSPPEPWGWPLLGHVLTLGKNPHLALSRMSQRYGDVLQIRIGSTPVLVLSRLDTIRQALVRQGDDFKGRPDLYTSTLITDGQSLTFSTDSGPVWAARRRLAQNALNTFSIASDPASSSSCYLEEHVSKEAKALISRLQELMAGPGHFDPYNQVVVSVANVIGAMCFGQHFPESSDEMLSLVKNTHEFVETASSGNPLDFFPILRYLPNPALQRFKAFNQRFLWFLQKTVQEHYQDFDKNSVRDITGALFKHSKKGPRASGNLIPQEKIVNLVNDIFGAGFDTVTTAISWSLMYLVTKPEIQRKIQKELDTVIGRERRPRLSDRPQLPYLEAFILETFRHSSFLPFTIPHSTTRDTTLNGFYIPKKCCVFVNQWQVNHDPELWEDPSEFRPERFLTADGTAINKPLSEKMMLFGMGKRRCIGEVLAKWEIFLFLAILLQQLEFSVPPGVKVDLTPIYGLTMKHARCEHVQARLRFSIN

SMILES | Potency [1] | activity change, negative = inhibition [2] | activity change, negative = inhibition [3] | activity change, negative = inhibition [4] | activity, negative = inhibition [5] | Potency [6] | Potency [7] | Potency [8] | Potency [9] | Potency [3]
CC1(C)O[C@H]2[C@@H](O1)[C@@H](On1nnc3ccc(Cl)cc31)O[C@@H]2[C@@H]1COC(C)(C)O1 | > 11.4 µM (inactive) | -0.0878% (inactive) | -10.9% [at 2.29 µM] (inactive) | 3.42% (inactive) | 2.63% (inactive) | > 46 µM (inactive) | > 9.22 µM (inactive) | inactive | inactive | 
Oc1ccccc1CNCc1ccccc1O | > 11.4 µM (inactive) | -4.9% (inactive) |  | -12.2% (inactive) | -8.46% (inactive) | > 46 µM (inactive) | > 9.22 µM (inactive) | inactive | inactive | inactive
CSc1ncnc2c1ncn2[C@@H]1O[C@@H](CO)[C@H](O)O[C@@H]1O | > 11.4 µM (inactive) | -6.79% (inactive) | -5.2% [at 2.29 µM] (inactive) | 22.2% (inactive) | 22.9% (inactive) | > 46 µM (inactive) | > 9.22 µM (inactive) | inactive | inactive | 
CC(=O)[C@H]([C@@H](c1ccccc1)N1CCOCC1)N1CCOCC1 | > 11.4 µM (inactive) | 4% (inactive) |  | 15.1% (inactive) | 4.56% (inactive) | > 46 µM (inactive) | > 9.22 µM (inactive) | inactive | inactive | inactive
COc1ccc2[nH]c3cc4c(=O)c5cc(OC)ccc5[nH]c4cc3c(=O)c2c1 | > 11.4 µM (inactive) | -2.15% (inactive) | -6% [at 2.29 µM] (inactive) | -1.64% (inactive) | -1.86% (inactive) | > 46 µM (inactive) | > 9.22 µM (inactive) | inactive | inactive | 
NS(=O)(=O)c1ccc(NCc2cnc3ccccc3n2)cc1 | > 11.4 µM (inactive) | 5.55% (inactive) | -18.2% [at 2.29 µM] (inactive) | 6.06% (inactive) | 3.16% (inactive) | > 46 µM (inactive) | > 9.22 µM (inactive) | inactive | inactive | 
S=c1nc[nH]c2c1ncn2Cc1ccco1 | > 11.4 µM (inactive) | 8.99% (inactive) |  | -0.242% (inactive) | 5.55% (inactive) | > 46 µM (inactive) | > 9.22 µM (inactive) | inactive | inactive | inactive
Clc1ccc(C=Nc2ccc3c(c2)Cc2ccccc2-3)c(Cl)c1 | > 11.4 µM (inactive) | 3.71% (inactive) |  | 23.1% (inactive) | 12.8% (inactive) | > 46 µM (inactive) | > 9.22 µM (inactive) | inactive | inactive | 0.794 µM (active)
Oc1cc(CN2COc3ccccc32)c(O)cc1CNC1CCCCC1 | > 11.4 µM (inactive) | 6.94% (inactive) |  | -5.35% (inactive) | 0.916% (inactive) | > 46 µM (inactive) | > 9.22 µM (inactive) | inactive | inactive | inactive
Nc1ncnc2nc(N3CCN(CCO)CC3)[nH]c12 | > 11.4 µM (inactive) | 2.43% (inactive) | -1.2% [at 2.29 µM] (inactive) | 8.33% (inactive) | -1.25% (inactive) | > 46 µM (inactive) | > 9.22 µM (inactive) | inactive | inactive | 
Cn1c(C[C@@H](O)c2nc3ccccc3n2C)nc2ccccc21 | > 11.4 µM (inactive) | 11.7% (inactive) | -2.6% [at 2.29 µM] (inactive) | 13.3% (inactive) | 8.01% (inactive) | > 46 µM (inactive) | > 9.22 µM (inactive) | inactive | inactive | 
Nc1ncnc2c1ncn2CCCCC(=O)O | > 11.4 µM (inactive) | 10.7% (inactive) |  | 13.9% (inactive) | -0.241% (inactive) | > 46 µM (inactive) | > 9.22 µM (inactive) | inactive | inactive | inactive
CC(=NCC(=O)O)c1ccccc1 | > 11.4 µM (inactive) | 0.333% (inactive) |  | 13.9% (inactive) | 1.76% (inactive) | > 46 µM (inactive) | > 9.22 µM (inactive) | inactive | inactive | 3.98 µM (active)
CN1CCCC[C@@H]1CCN1CCCCC1 | > 11.4 µM (inactive) | 4.46% (inactive) |  | -9.35% (inactive) | 3.65% (inactive) | > 46 µM (inactive) | > 9.22 µM (inactive) | inactive | inactive | 0.01 µM (active)
C[C@H](Br)C(=O)c1ccc2cc(Br)c3ccccc3c2c1 | > 11.4 µM (inactive) | -18.5% (inactive) |  | 26.1% (inactive) | -2.19% (inactive) | > 46 µM (inactive) | > 9.22 µM (inactive) | inactive | inactive | 0.158 µM (active)
O=C(O)Cc1cc(Cl)ccc1O | > 11.4 µM (inactive) | -8.98% (inactive) |  | -0.2% (inactive) | 20.2% (inactive) | > 46 µM (inactive) | > 9.22 µM (inactive) | inactive | inactive | inactive
O=C(O)C1(C(=O)O)CCN(S(=O)(=O)c2ccccc2)CC1 | > 11.4 µM (inactive) | -0.169% (inactive) | 14% [at 2.29 µM] (inactive) | 5.93% (inactive) | 11.9% (inactive) | > 46 µM (inactive) | > 9.22 µM (inactive) | inactive | inactive | 
Cn1c(=O)c2[nH]c([C@@H]3CC(=O)C[C@H](c4nc5c([nH]4)c(=O)n(C)c(=O)n5C)N3)nc2n(C)c1=O | > 11.4 µM (inactive) | 3.07% (inactive) | -18.2% [at 2.29 µM] (inactive) | 19% (inactive) | 6.09% (inactive) | > 46 µM (inactive) | > 9.22 µM (inactive) | inactive | inactive | 
Cn1c(=S)c2[nH]c(SCCN3CCCC3)nc2n(C)c1=O | > 11.4 µM (inactive) | -5.98% (inactive) | -29.7% [at 2.29 µM] (inactive) | 11.4% (inactive) | -0.274% (inactive) | > 46 µM (inactive) | > 9.22 µM (inactive) | inactive | inactive | 
COCCn1c(=O)c(-c2cc(F)cc(F)c2)nc2cnc(OC)nc21 | > 11.4 µM (inactive) | -11.6% (inactive) |  | -5.01% (inactive) | -2.4% (inactive) | > 9.22 µM (inactive) | > 46 µM (inactive) | inactive | inactive | 3.98 µM (active)
OCCSCc1ccccc1 | > 11.4 µM (inactive) | 2.72% (inactive) |  | 3.48% (inactive) | 4.23% (inactive) | > 46 µM (inactive) | > 9.22 µM (inactive) | inactive | inactive | inactive
O=C(O)[C@H](Cc1ccc(O)c([N+](=O)[O-])c1)N1C(=O)c2ccccc2C1=O | > 11.4 µM (inactive) | 0.441% (inactive) | -17.9% [at 2.29 µM] (inactive) | 11.4% (inactive) | 2.16% (inactive) | > 46 µM (inactive) | > 9.22 µM (inactive) | inactive | inactive | 
O=C(O)c1cc(N=Cc2ccccc2O)cc(C(=O)O)c1 | > 11.4 µM (inactive) | -3.29% (inactive) |  | 17.2% (inactive) | -4.46% (inactive) | > 46 µM (inactive) | > 9.22 µM (inactive) | inactive | inactive | inactive
O=C(O)CCC(=O)c1ccc2ccc3cccc4ccc1c2c34 | > 11.4 µM (inactive) | 5.4% (inactive) |  | 19.9% (inactive) | -5.24% (inactive) | > 46 µM (inactive) | > 9.22 µM (inactive) | inactive | inactive | 1.26 µM (active)
Cn1cnc([N+](=O)[O-])c1[Se]c1nc(N)nc2c1ncn2[C@@H]1O[C@@H](CO)[C@H](O)[C@@H]1O | > 11.4 µM (inactive) | 4.67% (inactive) | -12.8% [at 2.29 µM] (inactive) | 8.52% (inactive) | 10.6% (inactive) | > 46 µM (inactive) | > 9.22 µM (inactive) | inactive | inactive | 
CN=C(N)/N=C(\N)Nc1cc2ccccc2c2ccccc12 | > 11.4 µM (inactive) | -3.61% (inactive) |  | 27.5% (inactive) | 12.7% (inactive) | > 46 µM (inactive) | > 9.22 µM (inactive) | inactive | inactive | 0.251 µM (active)
Cn1c(=O)c2c(ncn2CN2CCN(Cn3cnc4c3c(=O)n(C)c(=O)n4C)CC2)n(C)c1=O | > 11.4 µM (inactive) | -1.04% (inactive) | -18.2% [at 2.29 µM] (inactive) | 7.2% (inactive) | 2.15% (inactive) | > 46 µM (inactive) | > 9.22 µM (inactive) | inactive | inactive | 
CC(=O)[C@@H](C)CCO[C@@]1(C)OCC[C@@H]1C | > 11.4 µM (inactive) | 12.4% (inactive) |  | 6.23% (inactive) | 14.8% (inactive) | > 46 µM (inactive) | > 9.22 µM (inactive) | inactive | inactive | inactive
